Each structure is given as a SMILES string. Results filed as inconclusive are left out. Entries that show only a call come without a potency. Activity calls are given as the source filed them. Calls follow the shape of the dose curve; as a rule, active = well fitted inhibition curve with a large enough effect; inconclusive = small, poorly fitted or top-dose-only effect; inactive = flat fitted curve, though single readings scatter.

The values that follow come from PubChem BioAssay (NCATS).
Potency is read from the fitted curve at half-maximal effect.

The test system of this assay is CP203. Description: qHTS profiling for inhibitors of Plasmodium falciparum proliferation (AID 504749). Also: nearly all actives have a fitted effect of over 60% in size. The following applies: P. falciparum in erythrocytes, SYBR Green DNA, 72 h; series mostly up to 28.7 µM. From the text: NIH National Institute of Allergy and Infectious Diseases [NIAID] NIH Chemical Genomics Center [NCGC] MLPCN Grant: None Assay Provider: Xinzhuan Su, NIAID NCGC Assay Overview: Plasmodium falciparum is a virulent malarial parasite that kills 1-2 million people worldwide each year. Transmitted by mosquitoes, the sporozoite form of the parasite enters the blood stream to infect hepatocytes, where they become merozoites that infect red blood cells (erythrocytes). Within erythrocytes, merozoites begin a […] cycle of growth and division, after which the parasite is released to infect new red blood cells. Gametocytes, which form within erythrocytes as well, circulate in the bloodstream and are ingested by the mosquito, thereby completing the life cycle. To profile malarial isolates for differential chemical responses and to identify inhibitors of malarial growth, an assay that measures P. falciparum growth and replication within erythrocytes was employed. This assay uses a DNA binding fluorescent dye (SYBR Green) to detect parasite DNA following cell lysis. Because mature erythrocytes lack DNA, only Plasmodium-derived DNA is detected.
NCGC Assay Protocol Summary: The SYBR Green viability assay was adapted from a method described previously (Plouffe et al., 2008). For screening 3 ul culture medium was dispensed into 1536 well black clear bottom plates (Aurora Biotechnologies) using a Multidrop Combi (Thermo Fisher Scientific Inc.), 23 nL compounds in DMSO were added by a pin tool (Kalypsys), and 5 ul of erythrocytes infected with P. falciparum (0.3% parasitemia, 2.5% hematocrit final concentration) were added. The plates were incubated at 37 C in a humidified incubator in 5% CO2 for 72 h, and 2 ul lysis buffer (20 mM Tris HCl, 10 mM EDTA, 0.16% saponin, 1.6% triton X, 10X SYBR Green I supplied as 10,000X […] by Invitrogen) was added to each well. The plates were mixed for 25 sec with gentle shaking and incubated overnight at room temperature in the dark. The following morning, fluorescence intensity at 485(14) nm excitation and 535(25) nm emission wavelengths was measured on an EnVision (Perkin Elmer) plate reader. Plate reads were normalized relative to the control inhibitor (0.29 uM artemisinin) and vehicle (DMSO) wells present on each plate and then corrected by an algorithm using vehicle-only control plates at the beginning and end of the compound plate stack.
A general note: Quantitative high-throughput screening tests each substance at several concentrations.
Regarding `CCCCCCCCCC(CC)c1ccc(S(=O)(=O)O)cc1` (configuration not stated), the Potency entry is “inactive”.

Consider `NC(=O)CN1CC(O)CC1=O` (configuration not stated), for which the Potency entry was “inactive”.

As to `O=C(O)C(Cl)Cl`, the Potency result was “inactive”.

For `Cc1ccc(Cl)c(O)c1`, the Potency entry is “inactive”.

As for `COC(=O)c1cncn1C(C)c1ccccc1` (configuration not stated), the Potency entry was “inactive”.

Turning to `CCCN1CCC[C@H](c2cccc(O)c2)C1`, the Potency result was “inactive”.

As for `NC1=NC(=O)N2CC12` (configuration not stated), the Potency entry was “inactive”.

`C=CCN1CC[C@]23CCCCC2[C@H]1Cc1ccc(O)cc13` (some centres not stated): the Potency result is “inactive”.

Consider `O=[N+]([O-])c1ccc([As](=O)(O)O)cc1`, for which the Potency is 9.53 µM (active).

With `C[C@]12CCC(=O)C(O)=C1CC[C@@H]1[C@H]3CCC(=O)[C@@]3(C)CC[C@@H]12`, the Potency result was “inactive”.

Take `c1ccc(C2(c3ccccc3)CC2C2=NCCN2)cc1` (configuration not stated): the Potency entry is “inactive”.

For the molecule `CCCCc1ccc(C(=O)O)nc1`, the Potency entry was “inactive”.

In the case of `C#CC1(O)CCC2C3CCC4=CC(=O)CCC4(C)C3CCC21C` (configuration not stated), the Potency entry is “inactive”.

As for `CC(=O)OCC1=C(C(=O)O)N2C(=O)[C@@H](N)[C@@H]2SC1`, the Potency result was “inactive”.

Take `CC(=O)[O][Hg][c]1ccccc1`: the Potency was 13.5 µM (active).

As for `CN1C2CCC1CC(OC(=O)c1cc(Cl)cc(Cl)c1)C2` (configuration not stated), the Potency entry is “inactive”.

Regarding `CC(C)NC(C)Cc1ccc(I)cc1` (configuration not stated), the Potency entry was “inactive”.

As for `O=C(O)COc1ccccc1`, the Potency entry was “inactive”.

Turning to `Cc1cc(O)ccc1Cl`, the Potency result was “inactive”.

As for `CC[N+]1(CCOC(=O)C(O)(c2ccccc2)c2ccccc2)CCCCC1`, the Potency result was “inactive”.

As for `COC(=O)[C@@H](N)CCCN=C(N)N[N+](=O)[O-]`, the Potency result is “inactive”.

As to `C1CCC(NC2CCCCC2)CC1`, the Potency result was “inactive”.
